Data as given in the supplement of paper PMC12494721.
Counter-ions that a name gives are not always drawn.

tested on: Klebsiella aerogenes DSM 30053; experiment: fold change of Cadaverine concentration vs plate DMSO controls (fold change (ratio)); higher = more amine produced, active = hit call of the paper (significant change in both replicates, either direction); conditions: incubation time: 27 h, anaerobic, 37 °C;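 for the amine columns active = adjusted P below 0.05 in both replicates with a change the same way and a mean fold change under 0.8 or over 1.25; inactive = the rest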
In short: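 Amine values are fold changes relative to DMSO-only wells on the same plate. They derive from 27 h, 37 °C anaerobic mGAM cultures of four gut bacterial strains in 80 µL wells, dosed at 20 µM final, or 50 µM final for sweeteners. Extraction of the whole culture, LC–triple-quadrupole MS in dynamic MRM mode, external calibration curves and within-batch drift correction were used, with 2 biological replicates averaged.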

Fold change of Cadaverine concentration, inactive:
CCN(Cc1ccncc1)C(=O)C(CO)c1ccccc1 (stereo not drawn) [Tropicamide] (20 µM) 1.03, CNC1(C)C2CCC(C2)C1(C)C (stereo not drawn) [Mecamylamine hydrochloride] (20 µM) 1, CC1=NN(c2ccccc2)C(=O)C1 [Edaravone] (20 µM) 1.01, Nc1ccn([C@@H]2O[C@H](CO)[C@@H](O)C2(F)F)c(=O)n1 [Gemcitabine] (20 µM) 0.999, CCCC(CCC)C(=O)O[C@H]1C[C@H]2CC[C@@H](C1)[N+]2(C)C [Anisotropine Methylbromide] (20 µM) 0.99, COc1c(N2CCNC(C)C2)c(F)cc2c(=O)c(C(=O)O)cn(C3CC3)c12 (stereo not drawn) [Gatifloxacin] (20 µM) 0.97, OC(CNCC(O)C1CCc2cc(F)ccc2O1)C1CCc2cc(F)ccc2O1 (stereo not drawn) [Nebivolol hydrochloride] (20 µM) 0.998, COc1ccccc1O [Guaiacol] (20 µM) 0.988, COc1ccc(CC2c3cc(OC)c(OC)cc3CC[N+]2(C)CCC(=O)OCCCCCOC(=O)CC[N+]2(C)CCc3cc(OC)c(OC)cc3C2Cc2ccc(OC)c(OC)c2)cc1OC (stereo not drawn) [Atracurium besylate] (20 µM) 1.03, O=C(O)Cc1cc(I)c(Oc2ccc(O)c(I)c2)c(I)c1 [Tiratricol] (20 µM) 1.01, COc1cc(/C=C/C(=O)N2CCN(CC(=O)N3CCCC3)CC2)cc(OC)c1OC [Cinepazide maleate] (20 µM) 1.06, C[C@H](CCC(=O)O)[C@H]1CC[C@H]2[C@@H]3C(=O)C[C@@H]4CC(=O)CC[C@]4(C)[C@H]3CC(=O)[C@]12C [Dehydrocholic acid] (20 µM) 1.01, CN1CCOC(c2ccccc2)c2ccccc2C1 (stereo not drawn) [Nefopam hydrochloride] (20 µM) 1.03, CCOc1ccc(NC(N)=O)cc1 [(4-Ethoxyphenyl)urea] (50 µM) 1.01, CCCCOc1ccc(CC(=O)NO)cc1 [Bufexamac] (20 µM) 0.956, CCOc1ccc2ccccc2c1C(=O)N[C@@H]1C(=O)N2[C@@H]1SC(C)(C)[C@@H]2C(=O)O [Nafcillin sodium salt monohydrate] (20 µM) 1.02, c1ccc2cc3c(ccc4ccccc43)cc2c1 [Benz[a]anthracene] (20 µM) 1.17, CC(C)NC[C@H](O)COc1cccc2ccccc12 [(S)-(-)-Propranolol hydrochloride] (20 µM) 1.01
